# From PubChem BioAssay AID686978 (National Center for Advancing Translational Sciences (NCATS), 2013)
# Among all 420,000 compounds or so, about 64,000 (15%) were called active. Not shown: some 27% with an inconclusive outcome. Calls follow the shape of the dose curve; as a rule, active = well fitted inhibition curve with a large enough effect; inconclusive = small, poorly fitted or top-dose-only effect; inactive = flat fitted curve, though single readings scatter. A selection follows. Entries that show only a call come without a potency.
# Assay: qHTS for Inhibitors of human tyrosyl-DNA phosphodiesterase 1 (TDP1): qHTS in cells in absence of CPT; also: nearly all actives have a fitted effect of over 55% in size
# Conditions: DT40 Tdp1-/- hTDP1 cells, no CPT, ATP luminescence, 48 h; activity change, negative = growth inhibition: at 46.2 µM (top of the series)
# In short: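 DT40 Tdp1-/-;hTDP1 cells, no CPT (DMSO vehicle only), 400 cells/well; compounds pin-transferred; ≥48 hr, 37 °C; CellTiter-Glo 30 min RT dark, luminescence read.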
# Potency is read from the fitted curve at half-maximal effect.
row,Structure (SMILES),Potency
1,CC(=O)Nc1ccc(S(=O)(=O)N2CCSCC2)cc1,inactive
2,COc1cc(CO)ccc1OCC(=O)Nc1cccc2ccccc12,inactive
3,O=C(CC12CC3CC(CC(C3)C1)C2)NCc1ccco1,inactive
4,COC(=O)c1cc2occc2n1Cc1nc(-c2ccccc2C)oc1C,inactive
5,CCN(CC)CCCN=Cc1c(O)n(-c2ccc(C)cc2)c(=O)c2ccccc12,inactive
6,O=C1c2ccccc2C(=O)C1c1ccccc1,inactive
7,CCOc1ccc2nc(Nc3nc4ccc(NC(C)=O)cc4s3)sc2c1,10.3 µM (active)
8,O=C(Nc1ccc(S(=O)(=O)Nc2ncccn2)cc1)c1cncc(Br)c1,inactive
9,CCC(=O)c1ccc(OCC(O)Cn2nc(C)c(C(C)=O)c2C)cc1 (stereo unspecified),inactive
10,CCOC(=O)N1CCN(CC(=O)Nc2cc(C)nn2-c2nc3ccccc3s2)CC1,23.1 µM (active)
11,Cc1cc(C(F)(F)F)n2ncc(-c3ccccc3)c2n1,inactive
12,N#Cc1ccc(-c2ccc(Cl)cc2)nc1Oc1ccc(F)cc1,inactive
13,CCOc1cc(/C=C(\C#N)C(=O)Nc2ccccc2C)ccc1OCc1cc(=O)n2nc(CC)sc2n1,inactive
14,CNCCCOc1cc2nc(N3CCCN(C)CC3)nc(NC3CCN(C)CC3)c2cc1OC,inactive
15,CCCCCC(=O)Nc1ccc2oc(-c3ccncc3)nc2c1,inactive
16,Cc1ccc(-n2nc(N)c3c(=O)oc(N(C)C)nc32)cc1,inactive
17,COc1cc(/C=N\NC(=O)C2C(=O)NCC2c2ccccc2)cc(OC)c1O (stereo unspecified),inactive
18,COC(=O)c1cccc([N+](=O)[O-])c1CS(=O)(=O)c1ccc(C)cc1,inactive
19,CCOC(=O)c1c(/N=C/c2cc(C)ccc2O)sc2c1CCC2,inactive
20,CCS(=O)(=O)Nc1ccc(C2=NN(S(=O)(=O)c3ccc(F)cc3)C(c3ccco3)C2)cc1 (stereo unspecified),inactive
21,O=C(O)c1ccccc1-c1ccccc1C(=O)Nc1ccccc1Br,inactive
22,O=C(O)CCCCC(=O)O,inactive

row,Structure (SMILES),Potency
1,O=C(COc1ccc(/C=N/NC(=O)c2ccc(O)cc2)cc1)Nc1ccc([N+](=O)[O-])cc1,inactive
2,CS(=O)(=O)N1CCCC(C(=O)Nc2ccccc2C(F)(F)F)C1 (stereo unspecified),inactive
3,CCOC(=O)C1CCCN(C(=O)Cn2ncc3c(=O)oc4ccc(C)cc4c32)C1 (stereo unspecified),inactive
4,COc1ccc(C(=O)O)cc1S(=O)(=O)NCc1cccnc1,inactive
5,O=C(COC(=O)[C@H](Cc1ccccc1)NC(=O)c1cccs1)Nc1cc(F)ccc1F,inactive
6,CCOC(=O)CC1C(=O)NCCN1C(=O)COc1ccc(Br)cc1C (stereo unspecified),inactive
7,CCCCC(O)(CCCC)C(=O)NN(C(=O)CCl)c1ccccc1,20.6 µM (active)
8,CCCN1CCc2nc(N3CCN(C)CC3)ncc2C1,inactive
9,CCn1c(SCC(=O)Nc2nccs2)nnc1-c1ccco1,inactive
10,S=c1[nH]c(-c2cccs2)cn1-c1ccccc1,inactive
11,Cc1cccc(-n2ncc(C(=O)N3CCC(C)CC3)c2C2CCN(C(=O)OC(C)(C)C)CC2)c1,inactive
12,O=C(CSc1nc2nccnc2c(=O)n1CCc1c[nH]c2ccccc12)Nc1ccccc1F,8.2 µM (active)
13,CCc1ccccc1NC(=O)c1cc(-c2ccc3c(c2)OCO3)on1,inactive
14,COc1ccc(-c2[nH]nc(-c3ccccc3)c2-c2nc3ccccc3[nH]2)cc1,inactive
15,COc1ccccc1N1CCN(Cc2nnnn2CCc2ccccc2)CC1,inactive
16,COc1ccc(NC(=O)CCNS(=O)(=O)c2ccc3c(c2)c(=O)n(C)c(=O)n3C)cc1OC,inactive
17,COc1ccc(CCNCC(O)Cn2ccc3ccccc32)cc1OC (stereo unspecified),inactive
18,COc1ccc(C(=O)Oc2ccc(-c3nnco3)cc2)cc1S(=O)(=O)N1CCOCC1,inactive
19,CCOC(=O)N1CCC(Nc2c(NCCN3CCN(c4cccc(Cl)c4)CC3)c(=O)c2=O)CC1,inactive
20,COc1cccc(-c2cc(C(=O)N/N=C/c3ccc(OC)c(COC(C)=O)c3)c3ccccc3n2)c1,2.06 µM (active)
21,COc1ccc(S(=O)(=O)n2nc(C)c(S(=O)(=O)N3CCOCC3)c2C)cc1,inactive
22,COc1ccc(C(=O)N2CCC3(CCCN(C(c4ccccc4)c4ccccc4)C3)CC2)cc1,inactive

row,Structure (SMILES),Potency
1,COc1cc2c(cc1OC)CN(C(=O)c1cc(S(=O)(=O)N3CCCCC3)ccc1Cl)CC2,11.6 µM (active)
2,N#Cc1cccc(CN2CCC(=O)N([C@H](CO)c3ccccc3)CC2)c1,inactive
3,CCOC(=O)[C@H]1[C@H]2COc3ccc(Br)cc3[C@@H]2N2C(=O)CN(C)C(=O)[C@@]12C,inactive
4,CC1(C)CCSC(/C=C/c2ccccc2)=N1,4.61 µM (active)
5,Cc1cc(=O)n2nc(N3CCCC(C(=O)NCc4cccc(Cl)c4)C3)sc2n1 (stereo unspecified),inactive
6,CCCCN=C1N/C(=C\c2ccco2)C(=O)N1c1ccccc1,29.1 µM (active)
7,C=CCn1nc(C(=O)OCC)cc1-c1sc(NC(=O)c2ccccc2)nc1C,20.6 µM (active)
8,Cc1ccc(OCCCC(=O)Nc2ccc(S(=O)(=O)Nc3cc(C)nc(C)n3)cc2)cc1,inactive
9,COc1ccc(C(CNCC(=O)Nc2ccccc2F)N(C)C)cc1 (stereo unspecified),inactive
10,O=C(NC1CCc2ccccc21)C12CN(Cc3ccccc3)CC1C(c1cccc([N+](=O)[O-])c1)=NO2 (stereo unspecified),inactive
11,CC(C)Sc1nnc([C@H](Cc2ccccc2)NC(=O)OC(C)(C)C)o1,inactive
12,COc1cccc(CN(C)C(=O)CC[C@H]2O[C@@H](n3cnc4c(NC(=O)c5ccccc5)ncnc43)[C@H](O)[C@@H]2O)c1,inactive
13,CCc1c(O)nc(SCC(=O)Nc2ccccc2)n(C(C)CC)c1=O (stereo unspecified),inactive
14,COc1ccc(-c2n[nH]c(C)c2-c2ccccc2OC)c(O)c1,20.6 µM (active)
15,C#Cc1ccc(NC(=O)C2(C)CCN2C(=O)Cc2ccc(-c3ccccc3)cc2)cc1 (stereo unspecified),20.6 µM (active)
16,COc1ccc(Sc2nc(-c3ccccc3)ncc2OC)cc1,inactive
17,CN(C)c1ccc(C2N(C)C(=O)c3ccccc3N2C)cc1 (stereo unspecified),inactive
18,CC1(C)CC(=O)C=C(c2cccc3c2Oc2ccccc2S3)C1,inactive
19,O=C(NCc1cn2ccsc2n1)Nc1cccc(Cl)c1,inactive
20,COC(=O)c1ccc(COC(=O)C2CCN(S(=O)(=O)c3c(Cl)cccc3Cl)CC2)o1,inactive
21,COc1cc(SC#N)ccc1N=Cc1c(C)[nH]n(-c2ccc(C)cc2)c1=O,3.66 µM (active)
22,CCc1cc(-c2nnn(CCC3COCCO3)c2CC)ccc1-c1cn(Cc2ccc3ccccc3c2)nn1 (stereo unspecified),5.8 µM (active)

row,Structure (SMILES),Potency
1,Cc1ccc(OCc2cc(C(=O)N(C)CCn3ccnc3C)no2)cc1C,inactive
2,CCOC(=O)C1=C(c2ccccc2)Nc2ncnn2C1c1ccc(Cl)cc1 (stereo unspecified),18.4 µM (active)
3,COc1cccc(NC(=O)NCCN2CCCCC2)c1,inactive
4,COc1ccc(-c2cc(=O)oc3cc(OC(C)C(=O)NCC4CCC(C(=O)O)CC4)ccc23)cc1 (stereo unspecified),inactive
5,O=C(CSCC(=O)Nc1cccc([N+](=O)[O-])c1)Nc1ccccc1,inactive
6,COc1ccc(CNC(=O)CN(Cc2ccc(Cl)cc2)S(C)(=O)=O)cc1,inactive
7,O=S1(=O)CSCS(=O)(=O)C1,inactive
8,Cc1cccc(C(=O)N2CCN(S(=O)(=O)N3CCCCC3)CC2)c1,inactive
9,Cc1ccc(CSCCNC(=O)CN(c2ccc(F)cc2)S(C)(=O)=O)cc1,inactive
10,O=C1c2ccccc2C(=O)N1CCc1nn[nH]n1,inactive
11,O=S(=O)(Nc1cccc(Oc2ccc(Cl)cc2)n1)c1ccc(F)cc1,inactive
12,c1ccc2c(c1)CCc1snnc1-2,inactive
13,CCCCNC(=O)C1CCC(CNS(=O)(=O)c2ccc(NC(C)=O)cc2)CC1 (stereo unspecified),inactive
14,COc1cccc(-c2nc(S(=O)(=O)c3ccc(C)cc3)c(NCc3ccccc3)o2)c1,18.4 µM (active)
15,COc1ccc(S(=O)(=O)NCC(c2ccc(C)cc2)N2CCN(C)CC2)cc1OC (stereo unspecified),inactive
16,CN(C)NC(=O)c1csnc1-c1c(Cl)cccc1Cl,inactive
17,CC(CN1CCC(n2nccc2NC(=O)C2CCCC2)CC1)c1ccccc1 (stereo unspecified),inactive
18,CC1(C)S[C@@H]2[C@H](NC(=O)COc3ccccc3)C(=O)N2C1C(=O)OCc1ccccc1 (stereo partly specified),inactive
19,Cc1ccc(S(=O)(=O)N(CC(=O)Nc2ccc(Cl)cc2Cl)c2ccccc2C)cc1,11.6 µM (active)
20,Cc1ccc(CNC(=O)C2CC(=O)N(C3CCCCCCC3)C2)cc1 (stereo unspecified),inactive
21,O=C(c1cc(-c2ccccc2O)on1)N1CCCC1,inactive
22,COc1ccc(N2CCN(S(=O)(=O)c3cc4c5c(c3)C(C)C(=O)N5CCC4)CC2)cc1 (stereo unspecified),inactive

row,Structure (SMILES),Potency
1,O=C(c1cccc(S(=O)(=O)Nc2ccccc2Cl)c1)N1CCN(C(=O)c2ccco2)CC1,inactive
2,COc1ccc(NC(=O)CCCC(=O)c2ccccc2)cc1,inactive
3,Cc1[nH]c2ccccc2c1C(=O)CN1CCCC(C)C1 (stereo unspecified),inactive
4,CC(CC(=O)N1CCN(c2ccccc2)CC1)S(=O)(=O)c1ccc2c(c1)NC(=O)CS2 (stereo unspecified),20.6 µM (active)
5,O=c1[nH]c(CN2CCOCC2)nc2scc(-c3ccccc3)c12,inactive
6,CCCCC(=O)OC1=CN(Cc2ccccc2)S(=O)(=O)c2ccccc21,inactive
7,CCCOc1ccc(N/C=C/C(=O)C(C)(C)C)cc1,inactive
8,CCOc1ccc(N(CC(=O)Nc2ccccc2F)S(=O)(=O)c2c(C)[nH]c(=O)[nH]c2=O)cc1,inactive
9,COc1ccccc1CNC(=O)C1Cc2ccccc2C(=O)O1 (stereo unspecified),inactive
10,CCc1cccc(NC(=O)COC(=O)C2CCN(c3ccc(C(F)(F)F)cn3)CC2)c1,8.2 µM (active)
11,O=C(NCCCCO)C(F)(F)C(F)(F)C(F)(F)C(=O)NCCCCO,inactive
12,COCCCNC(=O)CNC(=O)c1nn(-c2ccc(OC)cc2)c(=O)c2ccccc12,inactive
13,COc1ccc(NC(=O)C(CC(C)C)NS(=O)(=O)c2ccc3c(c2)CCN3C(C)=O)cc1OC (stereo unspecified),inactive
14,O=C(CCN1C(=O)[C@H]2CC=CC[C@H]2C1=O)NCc1nc(-c2ccccc2)no1,inactive
15,Fc1ccc(Nc2nc(SCc3ccccc3Cl)nc3ccccc23)cc1,16.4 µM (active)
16,CC(=O)c1ccc(OCC(=O)N(C)C2CCS(=O)(=O)C2)cc1 (stereo unspecified),inactive
17,Cc1cccc(-n2c(C)cc(/C=N\NC(=O)c3cccs3)c2C)c1,16.4 µM (active)
18,Cc1ccc(S(=O)(=O)Cc2cc(-c3ccc(Cl)cc3)no2)cc1,inactive
